# High-throughput results (PubChem BioAssay)
# In the library only some 1.5% were active in any assay of this set; here they are far more common.
# VHR inh abs: VHR1 phosphatase inhibitors, primary screen, biochemical, absorbance, uHTS; Dual specificity protein phosphatase 3 (Homo sapiens), P51452; 290,000 compounds, 0.52% hits; inhibition, % at 13.3 µM; AID 1654, 2009; recombinant VHR phosphatase, pNPP absorbance; in the data active = inhibition above about 50%
# Target sequence (P51452 whole entry, looked up): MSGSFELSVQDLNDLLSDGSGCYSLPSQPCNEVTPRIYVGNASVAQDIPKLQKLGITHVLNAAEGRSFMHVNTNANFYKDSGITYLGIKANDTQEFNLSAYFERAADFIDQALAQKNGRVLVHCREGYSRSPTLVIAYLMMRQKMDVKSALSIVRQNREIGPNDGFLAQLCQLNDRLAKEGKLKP
# Sa RN4220 lethal: growth inhibition of S. aureus RN4220, primary screen, OD600 | AID 1259311, 2017 | inhibition, % (no concentration beside the values) | 16 h | 330,000 compounds, 0.33% hits; in the data active = inhibition above about 85%;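 note: plate controls were untreated cells for no effect and reference antibiotic for full effect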
# CCHF vOTU inh: CCHFV vOTU protease inhibitors, primary screen, biochemical, Pep-AMC substrate, fluorescence | inhibition, % at 11.5 µM | 370,000 compounds, 0.55% hits | AID 651958, 2012; in the data active = inhibition above about 30%; note: 0% = vehicle wells with enzyme and 100% = no enzyme wells
# SSB-PriA inh: inhibitors of Klebsiella pneumoniae PriA binding to SSB C-terminal tail, primary screen, biochemical, AlphaScreen; AID 1272365, 2023; PriA–SSB C-terminal tail interaction (Klebsiella pneumoniae); AlphaScreen SSBct-PriA binding, biotinylated peptide; 430,000 compounds, 0.6% hits; inhibition, % at 33 µM; in the data active = inhibition mostly above about 37%, no sharp cut-off; inactive = mostly below about 20%;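 note: plate controls were negative control peptide for no effect and reference peptide for full effect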
# Sa ugtP lethal: growth inhibition of ugtP-null S. aureus, primary screen, RN4220 ugtP deletion, OD600; 16 h; growth inhibition, % (no concentration beside the values); 330,000 compounds, 0.54% hits; AID 1259309, 2017; in the data active = growth inhibition above about 68%;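 note: plate controls were untreated wells for no effect and antibiotic for full effect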
# * marks the source's active call; other numbers are inactive results; nt = no result given.
SMILES,VHR inh abs,Sa RN4220 lethal,CCHF vOTU inh,SSB-PriA inh,Sa ugtP lethal
O=[N+]([O-])c1cc(F)c2cccnc2c1O,10.1,30.1,13.7,-10.1,22.7
CC(C)(C)C1(C)NN=C2Sc3ccccc3N21 (centres undefined),nt,nt,nt,-18.0,nt
Cc1ccc(N=Nc2c(C)nn(-c3ccccc3)c2N)cc1[N+](=O)[O-],nt,nt,nt,68.0*,nt
O=C(CN1C(=O)COc2ccc(Cl)cc21)NCC1CCCO1 (centres undefined),53.5*,0.6,-5.1,-28.9,2.3
CCCn1nc([N+](=O)[O-])c(C(C#N)c2nc3ccccc3o2)c(Cl)c1=O (centres undefined),-27.6,4.7,18.7,22.2,5.8
Cc1onc(-c2ccccc2)c1C(=O)N[C@@H]1C(=O)N2[C@@H]1SC(C)(C)[C@@H]2C(=O)O,-26.1,nt,nt,nt,nt
COc1ccccc1NC(=O)CSc1nnc(-c2cccc(C)c2)n1Cc1ccco1,nt,nt,nt,59.3*,nt
COc1ccc(C=Nc2cccnc2N)cc1,21.9,3.6,nt,-16.3,5.2
COc1ccc(-c2nsc(SCC(=O)N3CCCCC3)n2)cc1,nt,nt,nt,-12.0,nt
CN(C)S(=O)(=O)c1ccc(C(=O)Nc2nnc(-c3ccc4c(c3)CCCC4)o2)cc1,15.1,98.0*,-1.3,-8.8,99.1*
Cc1cccc(S(=O)(=O)Nc2ccc3c(c2)CC(=O)N3C)c1,nt,nt,nt,11.0,nt
N#Cc1nc(COc2ccccc2)oc1N1CCCCC1,17.0,3.3,2.9,37.3,1.9
CSc1nc(N2CCOCC2)c2sccc2n1,16.6,6.5,3.5,-11.9,14.7
CC(C)(C)c1ccc(C(=O)Nc2sc3c(c2C#N)CCCCC3)cc1,nt,nt,nt,-9.0,nt
Oc1c(Br)cc(Br)cc1C=NNc1ccc(Cl)nn1,nt,21.0,nt,-3.5,99.6*
O=C(O)c1ccccc1C(=O)Nc1ccccc1,-20.3,2.1,-4.1,-8.1,-0.8
CC(=NNc1nc2ccccc2[nH]1)c1ccc(C)o1,nt,4.1,nt,27.4,1.9
CCOC(=O)N1CCN(S(=O)(=O)c2cn(C)c(=O)n(C)c2=O)CC1,52.2*,1.5,-1.2,1.9,-2.8
O=C1CSC(=S)N1N=Cc1ccccc1O,nt,nt,7.5,30.3,nt
Fc1cc(-c2ccncc2)c2ncccc2c1,nt,nt,nt,33.6,nt
Cc1n[nH]c(C)c1S(=O)(=O)Nc1ccc2c(c1)CCC(=O)N2C,nt,nt,nt,-19.0,nt
O=C(NCc1ccccc1Cl)C1CCN(S(=O)(=O)N2CCCCCC2)CC1,53.6*,1.3,-7.5,-9.1,19.6
NC(=O)CSc1nc2c(c(=O)n1-c1ccccc1)C1(CCCCC1)Cc1ccccc1-2,22.7,-7.5,4.6,1.1,89.8*
Cc1c(Cl)ccc2sc(NC(=O)COCC(=O)Nc3nc4c(C)c(Cl)ccc4s3)nc12,nt,nt,nt,-10.0,nt
O=C(CC1SC(=O)N(Cc2ccccc2Cl)C1=O)Nc1nccs1 (centres undefined),4.8,4.5,-7.1,-11.9,12.8
SMILES,VHR inh abs,Sa RN4220 lethal,CCHF vOTU inh,SSB-PriA inh,Sa ugtP lethal
Oc1c(Br)cc(C=NNc2ccc(Cl)nn2)cc1Br,nt,7.3,nt,-12.6,17.6
Cc1c(C(=O)c2ccc(Cl)c(Cl)c2)cnc2cc3c(cc12)OCO3,53.8*,7.2,-14.0,-8.6,-25.2
O=c1c(=O)n(-c2ccc(F)cc2)ccn1Cc1ccncc1,nt,nt,nt,8.0,nt
C[C@@H]1Oc2ccccc2CN(c2cc(Cl)ccc2F)C1=O,nt,nt,nt,-8.0,nt
CCCN1CCCc2cc(CCNS(=O)(=O)c3cc(C)c(OC)c(C)c3)ccc21,nt,nt,nt,63.0,nt
Cc1ccc2nc(NC(=O)c3ccc(NS(=O)(=O)c4cccs4)cc3)sc2c1,55.6*,5.1,-1.1,-1.7,-20.5
CCOC(=O)C(C)Oc1ccc2oc(=O)cc(-c3cc4cccc(OC)c4o3)c2c1 (centres undefined),nt,nt,nt,-4.0,nt
COc1ccc(C=NNc2nnc(C)n2N)cc1OC(C)=O,nt,-0.1,nt,-1.0,13.6
Cn1c(=O)c(C(=O)NNC(=O)c2cccc(Cl)c2)c(O)c2ccccc21,15.8,100.4*,-15.6,-12.8,100.2*
Cc1cc2cc(CNC(=S)NCc3ccccc3)ccc2n1C,6.0,-0.2,-3.4,74.8*,5.3
CCn1nc(C)c(Br)c1C(=O)Sc1ccccc1Cl,32.6,19.7,1.5,-4.2,86.8*
C[C@@H]1CC=C[C@H]2[C@H]1C(=O)N(Cc1ccccc1)[C@H]2c1ccc2ccccc2c1/C=C/c1ccccc1,-11.7,nt,-7.8,5.6,nt
O=C(COc1cccc2cccnc12)N1CCc2ccccc2C1,39.7,-0.6,10.9,-9.3,-6.5
Cc1cc(C)nc(NS(=O)(=O)c2ccc(NC(=S)NC(=O)CC(C)C)cc2)n1,13.4,3.6,13.3,-4.9,84.4*
CCn1c(=O)c(C(=O)NNC(=O)c2ccc(Cl)cc2Cl)c(O)c2ccccc21,6.7,46.1,-8.4,-9.0,18.4
Cc1ccc(NC(=O)Cn2ncc3ccccc32)c(Cl)c1,27.4,1.8,-8.7,-15.8,0.0
COc1ccccc1N1CCN(C(=O)Cc2csc(Nc3ccccc3)n2)CC1,nt,nt,nt,6.0,nt
C=C(C)C(=O)Nc1cccc(C2=NOC3(C2)C[C@@H](C(N)=O)N(C(=O)CCCCC)C3)c1 (some centres undefined),33.9,nt,13.6,61.4*,nt
CCOC(=O)C(C(=O)OCC)C(=O)c1cc(OC)c(OC)c(OC)c1,51.8*,-1.8,6.8,-1.3,2.2
Cc1cc(C)c2nc(N(CCCN(C)C)C(=O)c3ccc4c(c3)OCCO4)sc2c1,nt,-7.2,5.7,0.8,-26.6
N#Cc1nc(COc2ccccc2F)oc1NCCc1ccccc1,-13.2,-3.0,10.9,43.3*,-1.5
C=CCNC(=O)C(=O)NCC[C@H]1CCCCN1S(=O)(=O)c1ccc(F)cc1,nt,nt,nt,-10.0,nt
O=C1C2=C(NC(=S)NC2c2ccc(Cl)cc2)NC(c2ccc(Cl)cc2)N1c1ccc(Cl)cc1 (centres undefined),10.6,100.1*,19.0,-6.5,93.1*
COc1cccc(-c2sc3ccccc3c2-c2ccc(OCCN(C)C)cc2)c1,nt,nt,10.1,40.3*,nt
CCn1c(=NC(=O)c2ccnn2C)sc2cc(SC)ccc21,nt,nt,nt,-19.0,nt
SMILES,VHR inh abs,Sa RN4220 lethal,CCHF vOTU inh,SSB-PriA inh,Sa ugtP lethal
COc1cc(/C=N/Nc2ccccn2)ccc1O,9.3,nt,18.5,nt,nt
NC(=O)CSc1cn(Cc2ccccc2Cl)c2ccccc12,nt,nt,nt,-8.0,nt
O=C(Nc1nc(-c2ccccn2)cs1)C1CCCCN1S(=O)(=O)c1cccs1 (centres undefined),nt,nt,nt,104.0*,nt
CCc1cccc(C)c1NC(=O)CSc1nccn1-c1ccc(C(=O)NCc2ccc(C)o2)cc1,nt,nt,nt,24.0,nt
CCOC(=O)c1c(NC(=O)CSc2nnc(Cc3ccccc3)o2)sc(C)c1C,17.8,19.3,14.9,-21.9,97.8*
O=C(c1ccccc1)c1coc2ccc(O)c(Cl)c12,0.2,7.6,2.4,-1.4,2.3
Cc1ccc(-c2nn(-c3ccccc3)cc2C=C2SC(=S)N(CCS(=O)(=O)O)C2=O)cc1,nt,nt,16.0,nt,nt
COc1cccc(-n2ccnc2SCC(=O)Nc2ccccc2C(F)(F)F)c1,nt,nt,nt,44.0*,nt
CCCN1CCCc2cc(CCNC(=O)c3ccccc3OCC)ccc21,nt,nt,nt,74.0*,nt
Cc1ccc(CN=C(N)Nc2nc(C)cc(C)n2)cc1,57.4*,47.9,0.6,-5.0,-3.7
c1ccc(CN2CCNCC2)nc1,-6.7,0.5,-10.7,6.0,6.8
O=C(Cc1csc2nc(-c3ccccc3)cn12)Nc1ccc2c(c1)OCCO2,nt,nt,nt,44.0*,nt
O=C(OC1CCCCC1)c1ccc2c(c1)C1C=CCC1C(C(=O)O)N2 (centres undefined),87.4*,nt,nt,nt,nt
O=C(Nc1ccc(Cl)c(-c2nc3ccccc3[nH]2)c1)c1ccc2c(c1)OCO2,4.3,7.0,3.5,-0.4,-14.7
CCN(CC)CCCC(C)NC(=O)c1c(NC(=O)c2ccccc2)sc2c1CCCC2 (centres undefined),53.9*,1.0,4.7,-8.1,15.2
